Laboratory results as given in PubChem BioAssay (NCATS).
Results filed as inconclusive are left out. The source made the active and inactive calls. Calls follow the shape of the dose curve; as a rule, active = well fitted cell-killing curve with a large enough effect; inconclusive = small, poorly fitted or top-dose-only effect, or effect the other way; inactive = flat fitted curve, though single readings scatter. *1 amine or outer side, *2 acyl side, *3 side chain or, on linkers, in order; H or OH if unused. Where a SMILES comes first, the peptide text is derived from it. Bridges are numbered along the chain shown (N, C = ends). X6 = O=C(CCC[*:2])[*:1]

Tests used:
Test in all cases: Primary qHTS to identify gynecologic anti-cancer compounds using libraries of approved drugs and bioactive compounds (AID 1345084); also: nearly all actives have a fitted effect of over 55% in size
[1] = tested on: CAOV3; details: Gynecologic cancer cell panel viability, ATPlite luminescence, 48 h; series mostly up to 57.5 µM
Outline: (§1)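 Measured: luminescence after ATPlite addition (15 min, RT). Exposure: 48 h, 37 C, 5% CO2.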

[2] = tested on: CASKI; details: Gynecologic cancer cell panel viability, ATPlite luminescence, 48 h; series mostly up to 57.5 µM
Outline: as §1

[3] = tested on: Es-2; details: Gynecologic cancer cell panel viability, ATPlite luminescence, 48 h; series mostly up to 57.5 µM
Outline: as §1

[4] = tested on: HeLa; details: Gynecologic cancer cell panel viability, ATPlite luminescence, 48 h; series mostly up to 57.5 µM
Outline: as §1

[5] = tested on: Hek293T; details: Gynecologic cancer cell panel viability, ATPlite luminescence, 48 h, control line for the selectivity index; series mostly up to 57.5 µM
Outline: as §1

[6] = tested on: JEG-3; details: Gynecologic cancer cell panel viability, ATPlite luminescence, 48 h; series mostly up to 57.5 µM
Outline: as §1

[7] = tested on: OV90; details: Gynecologic cancer cell panel viability, ATPlite luminescence, 48 h; series mostly up to 57.5 µM
Outline: as §1

[8] = tested on: PA-1; details: Gynecologic cancer cell panel viability, ATPlite luminescence, 48 h; series mostly up to 57.5 µM
Outline: as §1

[9] = tested on: SKOV3; details: Gynecologic cancer cell panel viability, ATPlite luminescence, 48 h; series mostly up to 57.5 µM
Outline: as §1

[10] = tested on: Tov-21-G; details: Gynecologic cancer cell panel viability, ATPlite luminescence, 48 h; series mostly up to 57.5 µM
Outline: as §1

[11] = tested on: Tov112D; details: Gynecologic cancer cell panel viability, ATPlite luminescence, 48 h; series mostly up to 57.5 µM
Outline: as §1
% is scaled to controls: 0 for no effect and ±100 for the full control effect.

CCNC(=O)[C@@H]1CCCN1C(=O)[C@H](CCCN=C(N)N)NC(=O)[C@H](CC(C)C)NC(=O)[C@@H](C)NC(=O)[C@H](Cc1ccc(O)cc1)NC(=O)[C@H](CO)NC(=O)[C@H](Cc1c[nH]c2ccccc12)NC(=O)[C@H](Cc1cnc[nH]1)NC(=O)[C@@H]1CCC(=O)N1
inactive: Potency [1] | Potency [2] | Potency [3] | Potency [4] | Potency [5] | Potency [6] | Potency [7] | Potency [8] | Potency [9] | Potency [10] | Potency [11]

CCC1CC2C(C)=CC3CCCCC3C2(C)C2(OC(=O)C(C)(O)OC2=O)O1 (stereo not drawn)
inactive: Potency [1] | Potency [2] | Potency [3] | Potency [4] | Potency [5] | Potency [6] | Potency [7] | Potency [8] | Potency [9] | Potency [10] | Potency [11]

C[C@@H]1O[C@@H](O[C@H]2[C@H](O)[C@@H](C(=O)O)O[C@@H](O[C@H]3CC[C@@]4(C)C(CC[C@]5(C)C4CC=C4C6CC(C)(C)CC[C@]6(C(=O)O)CC[C@]45C)C3(C)C)[C@@H]2O[C@@H]2O[C@H](CO)[C@@H](O)[C@H](O)[C@H]2O)[C@H](O)[C@H](O)[C@H]1O (stereo partly drawn)
inactive: activity change, negative = cytotoxicity [1] 1.71% [at 11.6 µM] | activity change, negative = cytotoxicity [2] -2.17% [at 11.6 µM] | activity change, negative = cytotoxicity [3] 0.67% [at 11.6 µM] | activity change, negative = cytotoxicity [4] 6.77% [at 11.6 µM] | activity change, negative = cytotoxicity [5] -9.05% [at 11.6 µM] | activity change, negative = cytotoxicity [6] -1.5% [at 11.6 µM] | activity change, negative = cytotoxicity [7] -2.55% [at 11.6 µM] | activity change, negative = cytotoxicity [8] -11.5% [at 11.6 µM] | activity change, negative = cytotoxicity [9] -1.84% [at 11.6 µM] | activity change, negative = cytotoxicity [10] 0.088% [at 11.6 µM] | activity change, negative = cytotoxicity [11] 0.16% [at 11.6 µM]

CC(=O)c1c(O)cc2cccc3c2c1CC(C)(O)O3 (stereo not drawn)
inactive: Potency [1] | Potency [2] | Potency [3] | Potency [4] | Potency [5] | Potency [6] | Potency [7] | Potency [8] | Potency [9] | Potency [10] | Potency [11]

CC12CCC3c4ccc(O)cc4CCC3C1CCC2OC1OC(C(=O)O)C(O)C(O)C1O (stereo not drawn)
inactive: Potency [1] | Potency [2] | Potency [3] | Potency [4] | Potency [5] | Potency [6] | Potency [7] | Potency [8] | Potency [9] | Potency [10] | Potency [11]

CC1(C)O[C@]23C[C@H]1C[C@H](OC(=O)c1ccoc1)[C@]2(C)[C@@H](OC(=O)c1ccoc1)CCC3(C)O (stereo partly drawn)
inactive: Potency [1] | Potency [2] | Potency [3] | Potency [4] | Potency [5] | Potency [6] | Potency [7] | Potency [8] | Potency [9] | Potency [10] | Potency [11]

CC1=C(C)C(=O)OC(C(C)C2C(O)CC3C4C5OC5C5(O)CC(OC6OC(CO)C(O)C(O)C6O)CC(O)C5(C)C4CCC32C)C1 (stereo not drawn)
inactive: Potency [1] | Potency [2] | Potency [3] | Potency [4] | Potency [5] | Potency [6] | Potency [7] | Potency [8] | Potency [9] | Potency [10] | Potency [11]

O=C(/C=C/c1ccc(O)cc1)OC[C@H]1O[C@@H](OC(=O)/C=C/c2ccccc2)[C@H](O)[C@@H](O)[C@@H]1O
inactive: Potency [1] | Potency [2] | Potency [3] | Potency [4] | Potency [5] | Potency [6] | Potency [7] | Potency [8] | Potency [9] | Potency [10] | Potency [11]

COc1c(C(CC(C)C)OC(C)=O)ccc(Oc2c(O)cc(C)cc2/C=C/C(C)=O)c1C(=O)O (stereo not drawn)
inactive: Potency [1] | Potency [2] | Potency [3] | Potency [4] | Potency [5] | Potency [6] | Potency [7] | Potency [8] | Potency [9] | Potency [10] | Potency [11]

CC[C@H](C)[C@@H]1NC(=O)[C@H](Cc2ccc(OC)cc2)NC(=O)CCCSC[C@@H](C(=O)N2CCC[C@H]2C(=O)N[C@@H](CC(C)C)C(=O)NCC(N)=O)NC(=O)[C@H](CC(N)=O)NC(=O)[C@H](CCC(N)=O)NC1=O (Y(Me)IQNCPLG-NH2; linker N-5 via X6)
inactive: Potency [1] | Potency [2] | Potency [3] | Potency [4] | Potency [5] | Potency [6] | Potency [7] | Potency [8] | Potency [9] | Potency [10] | Potency [11]

CCC(CC)n1ccc2c(C(=O)NCc3c(C)cc(C)[nH]c3=O)cc(C#N)cc21
inactive: Potency [1] | Potency [2] | Potency [3] | Potency [4] | Potency [5] | Potency [6] | Potency [7] | Potency [8] | Potency [9] | Potency [10] | Potency [11]

CC1(C)CCC(C)(C)c2cc([C@@H](O)C(=O)Nc3ccc(C(=O)O)cc3F)ccc21
inactive: Potency [1] | Potency [2] | Potency [3] | Potency [4] | Potency [5] | Potency [6] | Potency [7] | Potency [8] | Potency [9] | Potency [10] | Potency [11]

C=C1[C@@H]2CC[C@@]3(C)[C@H](c4ccoc4)OC(=O)C[C@]13O[C@H]1CC(=O)C(C)(C)[C@H](CC(=O)OC)[C@]12C
inactive: Potency [1] | Potency [2] | Potency [3] | Potency [4] | Potency [5] | Potency [6] | Potency [7] | Potency [8] | Potency [9] | Potency [10] | Potency [11]

COc1ccc(C2=CC(=O)OC2Cc2ccc(O)cc2)c(O)c1 (stereo not drawn)
inactive: Potency [1] | Potency [2] | Potency [3] | Potency [4] | Potency [5] | Potency [6] | Potency [7] | Potency [8] | Potency [9] | Potency [10] | Potency [11]

CC1(C)CC2C(C1)C1(C)CCC13OC3(CO)C2O (stereo not drawn)
inactive: Potency [1] | Potency [2] | Potency [3] | Potency [4] | Potency [5] | Potency [6] | Potency [7] | Potency [8] | Potency [9] | Potency [10] | Potency [11]

CC(=O)Oc1cc2c(s1)CCN([C@H](C(=O)C1CC1)c1ccccc1F)C2
inactive: Potency [1] | Potency [2] | Potency [3] | Potency [4] | Potency [5] | Potency [6] | Potency [7] | Potency [8] | Potency [9] | Potency [10] | Potency [11]

CCOC(=O)Nc1nc2ccccc2[nH]1
inactive: Potency [1] | Potency [2] | Potency [3] | Potency [4] | Potency [5] | Potency [6] | Potency [7] | Potency [8] | Potency [9] | Potency [10] | Potency [11]

C1CCN2CC3C[C@@H](CN4CCCC[C@@H]34)[C@H]2C1
inactive: Potency [1] | Potency [2] | Potency [3] | Potency [4] | Potency [5] | Potency [6] | Potency [7] | Potency [8] | Potency [9] | Potency [10] | Potency [11]

CCC(C)/C=C(C)/C=C/C1=CC2=C(Cl)C(=O)C(C)(OC(C)=O)C(=O)C2=CN1C1CCCCN(C(CCC(N)=O)C(=O)O)C1=O (stereo not drawn)
inactive: Potency [1] | Potency [2] | Potency [3] | Potency [4] | Potency [5] | Potency [6] | Potency [7] | Potency [8] | Potency [9] | Potency [10] | Potency [11]

CC(O)(CC(=O)O)CC(=O)O[C@@H]1[C@@H](O)[C@H](OCCc2ccccc2)O[C@H](CO)[C@H]1O (stereo partly drawn)
inactive: Potency [1] | Potency [2] | Potency [3] | Potency [4] | Potency [5] | Potency [6] | Potency [7] | Potency [8] | Potency [9] | Potency [10] | Potency [11]

CC(=O)OC[C@]1(O)[C@H]2[C@H](OC(=O)CC(C)C)OC=C(CO[C@@H]3O[C@H](CO)[C@@H](O)[C@H](O)[C@H]3O)[C@H]2C[C@@H]1O
inactive: Potency [1] | Potency [2] | Potency [3] | Potency [4] | Potency [5] | Potency [6] | Potency [7] | Potency [8] | Potency [9] | Potency [10] | Potency [11]

O=C1NCc2nc3ccccc3c(=O)n2C1Cc1c[nH]c2ccccc12 (stereo not drawn)
inactive: Potency [1] | Potency [2] | Potency [3] | Potency [4] | Potency [5] | Potency [6] | Potency [7] | Potency [8] | Potency [9] | Potency [10] | Potency [11]

CO/N=C(/C(=O)N[C@@H]1C(=O)N2C(C(=O)O)=C(CSC(=O)c3ccco3)CS[C@H]12)c1csc(N)n1
inactive: Potency [1] | Potency [2] | Potency [3] | Potency [4] | Potency [5] | Potency [6] | Potency [7] | Potency [8] | Potency [9] | Potency [10] | Potency [11]

CC1(CO)CC[C@]2(C(=O)O[C@@H]3O[C@H](CO)[C@@H](O)[C@H](O)[C@H]3O)CC[C@]3(C)C(=CCC4[C@@]5(C)CC[C@H](O[C@@H]6O[C@H](C(=O)O)[C@@H](O)[C@H](O)[C@H]6O)C(C)(C)C5CC[C@]43C)C2C1 (stereo partly drawn)
inactive: activity change, negative = cytotoxicity [1] 12.9% [at 11.6 µM] | activity change, negative = cytotoxicity [2] -3.81% [at 11.6 µM] | activity change, negative = cytotoxicity [3] 8.61% [at 11.6 µM] | activity change, negative = cytotoxicity [4] 8.66% [at 11.6 µM] | activity change, negative = cytotoxicity [5] 11.3% [at 11.6 µM] | activity change, negative = cytotoxicity [6] 10.8% [at 11.6 µM] | activity change, negative = cytotoxicity [7] 2.36% [at 11.6 µM] | activity change, negative = cytotoxicity [8] 28.3% [at 11.6 µM] | activity change, negative = cytotoxicity [9] 13% [at 11.6 µM] | activity change, negative = cytotoxicity [10] 6.77% [at 11.6 µM] | activity change, negative = cytotoxicity [11] 9.6% [at 11.6 µM]

COc1cc2c(cc1O)C1(Cc3ccc4c(c3C1=O)OCO4)N(C)CC2 (stereo not drawn)
inactive: Potency [1] | Potency [2] | Potency [3] | Potency [4] | Potency [5] | Potency [6] | Potency [7] | Potency [8] | Potency [9] | Potency [10] | Potency [11]

CC(C)(C)NCC(O)COc1cccc2c1CCCC2=O (stereo not drawn)
inactive: Potency [1] | Potency [2] | Potency [3] | Potency [4] | Potency [5] | Potency [6] | Potency [7] | Potency [8] | Potency [9] | Potency [10] | Potency [11]

C=C1C[C@]23C[C@H]1CC[C@H]2[C@]1(C)CCC[C@@]2(CO)C(=O)O[C@H]([C@H]21)[C@@H]3O
inactive: Potency [1] | Potency [2] | Potency [3] | Potency [4] | Potency [5] | Potency [6] | Potency [7] | Potency [8] | Potency [9] | Potency [10] | Potency [11]

C/C=C/C1=CC2=C(CO1)C(=O)[C@](C)(O)[C@H](OC(=O)c1c(O)cc(OC)c(O)c1C)C2
inactive: Potency [1] | Potency [2] | Potency [3] | Potency [4] | Potency [5] | Potency [6] | Potency [7] | Potency [8] | Potency [9] | Potency [10] | Potency [11]
